Results on one sequence are retold here after article PMC7862700, “An all-to-all approach to the identification of sequence-specific readers for epigenetic DNA modifications on cytosine”.

What all share (assay): DAPPL (digital affinity profiling via proximity ligation, sequencing); 10 mM Tris-HCl pH 7.5, 50 mM NaCl, 1 mM DTT, 4% glycerol, room temperature, 30 min; GST-TFs on glutathione beads, 16-mer random dsDNA library, 0.1% formaldehyde crosslink after washing; high values mean tight binding
One assay addresses T1, FEV (Homo sapiens, UniProt Q99581 1-238).
T1 sequence: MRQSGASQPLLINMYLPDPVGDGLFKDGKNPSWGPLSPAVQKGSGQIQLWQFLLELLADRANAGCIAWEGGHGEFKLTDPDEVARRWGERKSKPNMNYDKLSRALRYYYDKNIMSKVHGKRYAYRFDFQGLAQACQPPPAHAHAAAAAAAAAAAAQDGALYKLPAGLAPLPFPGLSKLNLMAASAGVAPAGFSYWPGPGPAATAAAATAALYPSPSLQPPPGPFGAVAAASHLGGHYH
The conditions noted are these: protein: recombinant; tags: N-terminal GST; dsDNA, one strand shown. The gist of the method:
(§1)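 Binding signal is each hexamer's read frequency for a factor divided by its frequency in the tag-only sample. The factors were GST-fused human transcription factors from yeast, captured on glutathione beads, DNA-barcoded and pooled with that sample. Pools were incubated with 200 nmole of a random double-stranded 16-mer DNA library in Tris/NaCl/DTT/glycerol buffer at room temperature for 30 min, then washed, crosslinked with 0.1% formaldehyde, proximity-ligated with BsaI/T4 ligase (1 h, 37 °C), PCR-amplified and sequenced on an Illumina NextSeq500.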

The target in a further assay is ETV5 (Homo sapiens, UniProt P41161 1-510). The conditions noted are these: protein: recombinant; tags: N-terminal GST; dsDNA, one strand shown. The gist of the method:
as §1

Another assay has as its target HSF1 (Homo sapiens, UniProt Q00613 1-529). The conditions noted are these: protein: recombinant; tags: N-terminal GST; chain copies: 3; dsDNA, one strand shown. The gist of the method:
as §1

Another assay concerns the target T2, SPIC (Homo sapiens, UniProt Q8N5J4 1-248).
T2 sequence: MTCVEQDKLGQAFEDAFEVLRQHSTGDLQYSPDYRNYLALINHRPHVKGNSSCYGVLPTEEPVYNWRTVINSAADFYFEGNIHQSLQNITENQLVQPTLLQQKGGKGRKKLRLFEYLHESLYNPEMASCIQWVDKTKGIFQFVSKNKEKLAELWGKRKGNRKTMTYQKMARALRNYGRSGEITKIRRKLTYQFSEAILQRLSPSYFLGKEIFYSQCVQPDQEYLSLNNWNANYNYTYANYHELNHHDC
The conditions noted are these: protein: recombinant; tags: N-terminal GST; dsDNA, one strand shown. A digest of the protocol: as §1

In the next assay the target is ELF4 (Homo sapiens, UniProt Q99607 1-663). The settings on record: protein: recombinant; tags: N-terminal GST; dsDNA, one strand shown. A digest of the protocol:
as §1

A further assay concerns the target T3, ELK4 (Homo sapiens, UniProt P28324-2 1-405).
T3 sequence: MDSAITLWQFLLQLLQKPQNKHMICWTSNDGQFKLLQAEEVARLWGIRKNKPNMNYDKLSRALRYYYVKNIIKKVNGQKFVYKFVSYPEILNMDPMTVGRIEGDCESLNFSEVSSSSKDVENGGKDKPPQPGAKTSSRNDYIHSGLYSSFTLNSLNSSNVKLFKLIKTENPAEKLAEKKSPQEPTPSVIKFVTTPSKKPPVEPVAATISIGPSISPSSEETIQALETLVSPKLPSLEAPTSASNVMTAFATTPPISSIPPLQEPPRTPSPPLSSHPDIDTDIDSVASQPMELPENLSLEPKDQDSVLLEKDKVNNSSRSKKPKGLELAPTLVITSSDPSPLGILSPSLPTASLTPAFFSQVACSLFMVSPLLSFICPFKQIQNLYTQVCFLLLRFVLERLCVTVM
The conditions noted are these: protein: recombinant; tags: N-terminal GST; dsDNA, one strand shown. The gist of the method:
as §1

A further assay concerns the target T4, ETV2 (Homo sapiens, UniProt O00321 1-342).
T4 sequence: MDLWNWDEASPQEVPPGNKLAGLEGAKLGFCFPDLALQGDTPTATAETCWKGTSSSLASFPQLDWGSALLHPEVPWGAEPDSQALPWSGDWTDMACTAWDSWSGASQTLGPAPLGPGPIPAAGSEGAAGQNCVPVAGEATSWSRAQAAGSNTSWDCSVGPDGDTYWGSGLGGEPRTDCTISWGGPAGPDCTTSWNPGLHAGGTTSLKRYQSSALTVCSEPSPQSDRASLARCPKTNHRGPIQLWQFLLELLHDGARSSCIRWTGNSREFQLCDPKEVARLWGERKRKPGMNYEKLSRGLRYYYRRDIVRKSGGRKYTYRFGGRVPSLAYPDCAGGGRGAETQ
The conditions noted are these: protein: recombinant; tags: N-terminal GST; dsDNA, one strand shown. A digest of the protocol: as §1

Another assay concerns the target T5, ELF3 (Homo sapiens, UniProt P78545 1-371).
T5 sequence: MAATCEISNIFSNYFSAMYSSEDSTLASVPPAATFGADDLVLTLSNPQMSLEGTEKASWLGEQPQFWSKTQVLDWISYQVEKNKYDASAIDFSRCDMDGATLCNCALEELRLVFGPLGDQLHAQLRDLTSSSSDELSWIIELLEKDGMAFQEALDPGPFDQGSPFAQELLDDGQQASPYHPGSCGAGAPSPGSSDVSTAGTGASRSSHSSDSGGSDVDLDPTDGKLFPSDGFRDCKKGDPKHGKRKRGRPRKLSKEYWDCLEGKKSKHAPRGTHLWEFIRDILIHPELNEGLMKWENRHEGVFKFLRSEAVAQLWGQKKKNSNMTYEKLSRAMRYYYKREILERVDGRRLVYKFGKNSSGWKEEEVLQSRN
The settings on record: protein: recombinant; tags: N-terminal GST; dsDNA, one strand shown. The gist of the method: as §1

The target in the next assay is CRX (Homo sapiens, UniProt O43186 1-299). The conditions noted are these: protein: recombinant; tags: N-terminal GST; dsDNA, one strand shown. A digest of the protocol: as §1
A further assay concerns the target ETV1 (Homo sapiens, UniProt P50549 1-477). The settings on record: protein: recombinant; tags: N-terminal GST; dsDNA, one strand shown. A digest of the protocol:
as §1

The next assay concerns the target T6, ERF (Homo sapiens, UniProt P50548 1-548).
T6 sequence: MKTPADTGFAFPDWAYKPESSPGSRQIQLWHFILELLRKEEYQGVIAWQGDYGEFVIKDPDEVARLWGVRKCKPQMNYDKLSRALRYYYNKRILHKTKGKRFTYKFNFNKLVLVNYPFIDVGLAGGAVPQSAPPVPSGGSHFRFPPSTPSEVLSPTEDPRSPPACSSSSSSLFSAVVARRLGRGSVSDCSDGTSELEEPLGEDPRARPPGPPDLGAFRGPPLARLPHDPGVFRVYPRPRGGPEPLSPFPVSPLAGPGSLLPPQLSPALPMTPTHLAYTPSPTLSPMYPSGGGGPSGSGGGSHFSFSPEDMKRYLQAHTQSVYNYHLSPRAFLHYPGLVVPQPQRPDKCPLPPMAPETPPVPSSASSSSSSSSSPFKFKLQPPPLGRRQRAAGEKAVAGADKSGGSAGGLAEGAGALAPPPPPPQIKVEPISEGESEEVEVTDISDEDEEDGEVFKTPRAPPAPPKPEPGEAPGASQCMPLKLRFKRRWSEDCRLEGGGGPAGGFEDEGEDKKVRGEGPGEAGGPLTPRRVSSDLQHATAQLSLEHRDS
The conditions noted are these: protein: recombinant; tags: N-terminal GST; dsDNA, one strand shown. The gist of the method: as §1

In another assay the target is T7, ETV3L (Homo sapiens, UniProt Q6ZN32 1-361).
T7 sequence: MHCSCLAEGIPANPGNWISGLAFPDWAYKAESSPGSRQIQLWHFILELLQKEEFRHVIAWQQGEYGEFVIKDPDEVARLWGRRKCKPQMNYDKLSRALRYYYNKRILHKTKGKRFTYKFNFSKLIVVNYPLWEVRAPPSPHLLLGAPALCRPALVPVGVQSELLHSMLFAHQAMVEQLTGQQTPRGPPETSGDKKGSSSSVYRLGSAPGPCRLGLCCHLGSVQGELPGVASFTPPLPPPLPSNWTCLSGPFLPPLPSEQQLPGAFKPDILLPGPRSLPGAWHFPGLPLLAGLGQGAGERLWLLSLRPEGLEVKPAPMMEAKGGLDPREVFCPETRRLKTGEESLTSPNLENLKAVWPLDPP
The settings on record: protein: recombinant; tags: N-terminal GST; dsDNA, one strand shown. The gist of the method:
as §1

For another assay, the target named is T8, ETS2 (Homo sapiens, UniProt P15036 1-469).
T8 sequence: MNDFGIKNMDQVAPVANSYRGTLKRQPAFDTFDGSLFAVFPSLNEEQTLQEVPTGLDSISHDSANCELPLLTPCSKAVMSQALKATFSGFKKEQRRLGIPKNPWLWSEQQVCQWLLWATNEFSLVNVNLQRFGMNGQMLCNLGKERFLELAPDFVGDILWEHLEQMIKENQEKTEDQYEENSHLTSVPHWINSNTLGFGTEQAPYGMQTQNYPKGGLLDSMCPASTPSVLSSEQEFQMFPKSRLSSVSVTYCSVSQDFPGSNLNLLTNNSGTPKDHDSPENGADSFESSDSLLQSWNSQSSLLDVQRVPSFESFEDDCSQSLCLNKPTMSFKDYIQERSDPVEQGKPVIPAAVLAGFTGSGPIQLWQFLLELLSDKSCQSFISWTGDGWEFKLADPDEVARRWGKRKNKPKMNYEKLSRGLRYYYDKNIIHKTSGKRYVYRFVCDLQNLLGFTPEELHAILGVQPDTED
The settings on record: protein: recombinant; tags: N-terminal GST; dsDNA, one strand shown. The gist of the method:
as §1

The target in the next assay is T9, SPDEF (Homo sapiens, UniProt O95238 1-335).
T9 sequence: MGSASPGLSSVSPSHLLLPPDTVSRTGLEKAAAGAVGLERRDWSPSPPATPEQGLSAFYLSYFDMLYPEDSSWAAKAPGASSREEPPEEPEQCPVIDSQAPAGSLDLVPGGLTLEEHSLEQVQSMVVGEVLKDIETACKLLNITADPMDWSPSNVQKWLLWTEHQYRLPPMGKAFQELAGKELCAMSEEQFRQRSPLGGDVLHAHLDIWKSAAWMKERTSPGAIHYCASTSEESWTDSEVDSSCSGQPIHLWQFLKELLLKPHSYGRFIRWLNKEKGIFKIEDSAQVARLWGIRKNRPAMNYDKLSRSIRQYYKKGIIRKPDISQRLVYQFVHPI
The conditions noted are these: protein: recombinant; tags: N-terminal GST; dsDNA, one strand shown. The gist of the method: as §1

The target in the next assay is T10, ETV7 (Homo sapiens, UniProt Q9Y603 1-341).
T10 sequence: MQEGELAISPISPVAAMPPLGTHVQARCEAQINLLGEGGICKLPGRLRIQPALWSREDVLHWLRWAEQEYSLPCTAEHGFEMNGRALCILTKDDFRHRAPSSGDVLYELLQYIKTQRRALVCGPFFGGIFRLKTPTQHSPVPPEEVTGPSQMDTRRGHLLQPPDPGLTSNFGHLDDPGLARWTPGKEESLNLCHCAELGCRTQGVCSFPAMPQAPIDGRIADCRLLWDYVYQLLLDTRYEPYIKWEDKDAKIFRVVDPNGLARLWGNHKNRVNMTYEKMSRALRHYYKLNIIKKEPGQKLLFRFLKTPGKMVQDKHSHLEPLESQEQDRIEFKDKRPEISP
The settings on record: protein: recombinant; tags: N-terminal GST; dsDNA, one strand shown. The gist of the method:
as §1

Another assay concerns the target T11, ELF5 (Homo sapiens, UniProt Q9UKW6-2 1-255).
T11 sequence: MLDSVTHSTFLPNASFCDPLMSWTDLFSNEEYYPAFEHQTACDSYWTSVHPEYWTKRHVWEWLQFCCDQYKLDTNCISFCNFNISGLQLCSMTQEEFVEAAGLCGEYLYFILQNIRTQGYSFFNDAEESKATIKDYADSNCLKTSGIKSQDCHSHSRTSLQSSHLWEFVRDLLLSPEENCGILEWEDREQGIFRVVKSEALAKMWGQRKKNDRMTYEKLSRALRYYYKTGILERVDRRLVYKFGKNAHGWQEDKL
The conditions noted are these: protein: recombinant; tags: N-terminal GST; dsDNA, one strand shown. A digest of the protocol:
as §1

The next assay has as its target T12, ETV3 (Homo sapiens, UniProt P41162-2 1-143).
T12 sequence: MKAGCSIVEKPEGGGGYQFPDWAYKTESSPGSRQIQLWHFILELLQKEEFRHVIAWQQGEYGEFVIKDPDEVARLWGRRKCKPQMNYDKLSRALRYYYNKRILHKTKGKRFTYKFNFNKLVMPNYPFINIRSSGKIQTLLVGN
The conditions noted are these: protein: recombinant; tags: N-terminal GST; dsDNA, one strand shown. The gist of the method: as §1

The next assay has as its target ETV6 (Homo sapiens, UniProt P41212 1-452). The settings on record: protein: recombinant; tags: N-terminal GST; dsDNA, one strand shown. A digest of the protocol: as §1

Sequence of ELF4 (Q99607 whole entry): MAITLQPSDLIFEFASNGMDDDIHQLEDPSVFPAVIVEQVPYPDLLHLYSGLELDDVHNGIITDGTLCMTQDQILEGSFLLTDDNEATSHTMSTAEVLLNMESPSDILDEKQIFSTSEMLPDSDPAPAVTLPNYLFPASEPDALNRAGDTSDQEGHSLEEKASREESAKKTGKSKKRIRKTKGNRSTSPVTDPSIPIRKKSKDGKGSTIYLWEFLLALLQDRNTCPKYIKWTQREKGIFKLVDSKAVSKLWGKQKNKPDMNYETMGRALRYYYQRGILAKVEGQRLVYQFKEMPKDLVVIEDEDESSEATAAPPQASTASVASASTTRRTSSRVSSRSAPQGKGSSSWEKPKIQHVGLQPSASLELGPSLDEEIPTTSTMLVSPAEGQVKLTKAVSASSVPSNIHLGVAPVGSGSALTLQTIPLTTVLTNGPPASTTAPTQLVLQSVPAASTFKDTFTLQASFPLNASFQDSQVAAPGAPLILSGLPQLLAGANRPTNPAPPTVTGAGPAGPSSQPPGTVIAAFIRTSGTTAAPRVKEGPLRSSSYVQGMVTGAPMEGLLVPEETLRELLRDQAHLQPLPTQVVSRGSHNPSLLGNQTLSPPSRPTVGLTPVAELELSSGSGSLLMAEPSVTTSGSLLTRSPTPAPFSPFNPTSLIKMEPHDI
Sequence of ETV1 (P50549 whole entry): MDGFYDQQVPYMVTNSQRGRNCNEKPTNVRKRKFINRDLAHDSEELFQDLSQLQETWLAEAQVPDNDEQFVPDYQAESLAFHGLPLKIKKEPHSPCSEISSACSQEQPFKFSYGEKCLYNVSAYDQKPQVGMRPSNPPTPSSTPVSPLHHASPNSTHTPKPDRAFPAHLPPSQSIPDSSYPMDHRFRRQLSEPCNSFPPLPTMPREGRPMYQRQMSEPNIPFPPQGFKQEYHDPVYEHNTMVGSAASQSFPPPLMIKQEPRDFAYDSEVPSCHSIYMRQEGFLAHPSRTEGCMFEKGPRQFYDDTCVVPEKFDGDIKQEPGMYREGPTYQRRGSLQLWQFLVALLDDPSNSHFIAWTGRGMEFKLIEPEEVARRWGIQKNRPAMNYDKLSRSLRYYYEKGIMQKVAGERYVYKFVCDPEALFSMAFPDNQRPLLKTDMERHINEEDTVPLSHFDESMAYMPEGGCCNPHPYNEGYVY
Sequence of CRX (O43186 whole entry): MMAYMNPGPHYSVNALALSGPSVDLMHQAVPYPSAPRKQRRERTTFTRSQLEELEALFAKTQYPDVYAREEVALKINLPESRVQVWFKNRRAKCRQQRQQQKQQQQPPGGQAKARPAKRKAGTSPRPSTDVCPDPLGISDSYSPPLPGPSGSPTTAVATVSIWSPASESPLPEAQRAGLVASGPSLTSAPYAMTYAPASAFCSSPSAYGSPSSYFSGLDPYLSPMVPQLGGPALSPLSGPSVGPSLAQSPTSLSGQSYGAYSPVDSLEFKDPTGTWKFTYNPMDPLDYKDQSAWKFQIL
Sequence of ETV5 (P41161 whole entry): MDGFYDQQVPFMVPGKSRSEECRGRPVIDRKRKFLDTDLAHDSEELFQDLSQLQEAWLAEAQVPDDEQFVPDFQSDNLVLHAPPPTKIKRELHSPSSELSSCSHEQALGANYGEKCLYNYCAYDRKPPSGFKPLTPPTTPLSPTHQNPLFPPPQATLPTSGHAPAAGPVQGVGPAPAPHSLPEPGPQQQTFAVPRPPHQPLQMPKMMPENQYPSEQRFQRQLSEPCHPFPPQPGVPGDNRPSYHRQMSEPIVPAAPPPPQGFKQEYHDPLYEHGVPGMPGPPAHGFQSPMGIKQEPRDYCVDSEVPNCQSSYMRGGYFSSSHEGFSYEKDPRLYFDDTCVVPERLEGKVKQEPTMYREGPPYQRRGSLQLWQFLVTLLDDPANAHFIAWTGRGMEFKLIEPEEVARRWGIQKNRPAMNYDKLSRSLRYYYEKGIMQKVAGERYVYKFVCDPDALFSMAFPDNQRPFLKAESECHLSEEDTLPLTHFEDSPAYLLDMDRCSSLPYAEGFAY
Sequence of ETV6 (P41212 whole entry): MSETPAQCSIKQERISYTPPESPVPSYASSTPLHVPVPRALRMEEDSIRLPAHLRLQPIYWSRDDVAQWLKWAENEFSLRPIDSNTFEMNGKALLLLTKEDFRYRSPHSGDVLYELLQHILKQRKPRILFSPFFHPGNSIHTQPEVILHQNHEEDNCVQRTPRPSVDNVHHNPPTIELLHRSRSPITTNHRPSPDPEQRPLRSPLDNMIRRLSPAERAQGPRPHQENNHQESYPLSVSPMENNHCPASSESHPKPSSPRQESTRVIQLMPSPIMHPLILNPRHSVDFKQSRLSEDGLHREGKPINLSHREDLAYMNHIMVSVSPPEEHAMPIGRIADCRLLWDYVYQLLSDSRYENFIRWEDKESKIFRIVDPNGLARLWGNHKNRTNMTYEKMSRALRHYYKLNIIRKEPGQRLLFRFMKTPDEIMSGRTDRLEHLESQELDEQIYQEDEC
Sequence of HSF1 (Q00613 whole entry): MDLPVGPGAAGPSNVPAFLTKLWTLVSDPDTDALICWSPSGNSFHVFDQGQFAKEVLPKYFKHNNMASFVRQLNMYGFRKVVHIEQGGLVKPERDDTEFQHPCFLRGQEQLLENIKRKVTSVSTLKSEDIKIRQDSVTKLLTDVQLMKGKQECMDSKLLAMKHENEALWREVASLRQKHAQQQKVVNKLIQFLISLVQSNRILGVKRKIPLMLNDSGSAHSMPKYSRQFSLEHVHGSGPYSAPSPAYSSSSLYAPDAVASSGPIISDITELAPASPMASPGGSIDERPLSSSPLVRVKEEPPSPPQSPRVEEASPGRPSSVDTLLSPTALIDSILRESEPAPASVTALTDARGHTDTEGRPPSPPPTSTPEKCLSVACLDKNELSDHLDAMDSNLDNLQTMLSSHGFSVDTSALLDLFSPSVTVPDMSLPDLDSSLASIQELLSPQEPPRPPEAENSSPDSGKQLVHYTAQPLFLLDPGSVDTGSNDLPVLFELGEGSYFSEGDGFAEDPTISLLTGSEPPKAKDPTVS

In the case of AACGCT, the binding signal was 1.18 fold enrichment (6-mer frequency, TF over GST control) with FEV; 1.23 fold enrichment (6-mer frequency, TF over GST control) with ETV5; 1.06 fold enrichment (6-mer frequency, TF over GST control) in the assay with HSF1; 1.26 fold enrichment (6-mer frequency, TF over GST control) in the assay with SPIC; 1.27 fold enrichment (6-mer frequency, TF over GST control) in the assay with ELF4; 1.22 fold enrichment (6-mer frequency, TF over GST control) in the assay with ELK4. The binding signal with ETV2 is 1.24 fold enrichment (6-mer frequency, TF over GST control); with ELF3 it was 1.14 fold enrichment (6-mer frequency, TF over GST control); with CRX, 1.17 fold enrichment (6-mer frequency, TF over GST control); in the assay with ETV1 it was 1.2 fold enrichment (6-mer frequency, TF over GST control); in the assay with ERF, 1.26 fold enrichment (6-mer frequency, TF over GST control); with ETV3L, 1.15 fold enrichment (6-mer frequency, TF over GST control). Besides, the binding signal was 1.13 fold enrichment (6-mer frequency, TF over GST control) with ETS2; 1.2 fold enrichment (6-mer frequency, TF over GST control) with SPDEF; 1.24 fold enrichment (6-mer frequency, TF over GST control) with ETV7; 1.19 fold enrichment (6-mer frequency, TF over GST control) with ELF5; 1.24 fold enrichment (6-mer frequency, TF over GST control) with ETV3; 1.27 fold enrichment (6-mer frequency, TF over GST control) in the assay with ETV6.
